ssDAF12 agonist: activators of S. stercoralis DAF-12 nuclear receptor; HEK293 ssDAF-12/GRIP1 lit1-tk-luc reporter, luminescence; % of 3 µM dafachronic acid response; AID 652126; activation, % at 6.8 µM; 370,000 tested, 1% active;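 active means activation above the mean over all tested compounds plus 3 SD, cut at about 0.9% in these data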;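 further: 0% = DMSO-only wells and 100% = 3 µM delta7-dafachronic acid wells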
DAX1 inh-1: NR0B1 (DAX1) inhibition | P51843 | HEK293 Gal4-DAX1 luciferase reporter, luminescence | inhibition, % at 6.75 µM | 340,000 tested, 0.99% active | AID 504766;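 active means inhibition above the mean over all tested compounds plus 3 SD, cut at about 4.2% in these data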;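 further: 0% = DAX1-transfected cells with DMSO and 100% = empty-vector control cells with DMSO; inhibition shows as a rise in luminescence from relieved DAX1 repression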
Target sequence (P51843 207-470 limits assumed): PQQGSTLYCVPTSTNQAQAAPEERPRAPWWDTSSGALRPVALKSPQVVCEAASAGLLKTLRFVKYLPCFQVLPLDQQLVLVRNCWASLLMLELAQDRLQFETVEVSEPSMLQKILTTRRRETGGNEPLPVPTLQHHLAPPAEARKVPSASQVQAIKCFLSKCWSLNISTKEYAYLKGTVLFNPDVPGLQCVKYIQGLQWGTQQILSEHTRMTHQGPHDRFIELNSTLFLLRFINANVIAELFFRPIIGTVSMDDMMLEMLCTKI
hcDAF12 agonist: activates DAF-12 receptor from parasite H. contortus. HEK293 hcDAF-12 lit1-tk-luc reporter, luminescence; 0% DMSO, 100% Δ7-dafachronic acid. activation, % at 6.8 µM. 370,000 tested, 1.4% active;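 active means activation above the mean of all tested compounds plus 3 SD, cut at about 5.5% in these data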;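 further: 100% = response to 3 µM Δ7-dafachronic acid high control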
hgDAF12 agonist: agonists of H. glycines DAF-12 nuclear receptor | HEK293 GAL4-hgDAF12 UAS-luciferase reporter, agonist luminescence; normalized to butyrate control | activation, % at 6.8 µM | 370,000 tested, 1.8% active | AID 687014;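 active means activation above a cutoff set at the mean of all screened compounds plus 3 SD, cut at about 10% in these data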;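 further: 0% = DMSO wells and 100% = sodium butyrate wells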
DAX1 inh-2: blocks DAX1 repression of SF-1 activated StAR promoter; HEK293T StAR-luciferase reporter, SF-1/DAX-1 repression relief; inhibition, % at 6.8 µM; 370,000 tested, 1.1% active;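 active means inhibition above the mean over all tested compounds plus 3 SD, cut at about 3.6% in these data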;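 further: 0% = DAX-1 cells with DMSO and 100% = cells lacking DAX-1 with DMSO; higher inhibition means more luminescence from relief of DAX-1 repression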
The depositor's hits bear a star; . = no result given; ! = not confirmed by another sample. Rows were chosen to be rich in hits. Some 4.1% of all compounds tested hit in one or more screens of this group.

SMILES	ssDAF12 agonist	DAX1 inh-1	hcDAF12 agonist	hgDAF12 agonist	DAX1 inh-2
Cc1ccc(CC(=O)Nc2cccc(C)n2)cc1	1.9*	2.1	3.2	4.6	1.7
CC(C)(CC(=O)O)CC(=O)Nc1ccc2c(c1)ncn2CCc1ccccc1	-0.6	4.5*	-1.2	1.9	-0.1
CCN(CC)C(=S)Nc1ccc([N+](=O)[O-])cc1	-1.6	-0.1	0.8	2.0	-0.3
CCN(CC)CCn1c2ccccc2c2cnc(N)c(C#N)c21	0.3	2.9	2.6	8.0	3.9*
CN1C[C@]2(C=C3CCCCC3n3c(=O)n(-c4ccccc4)c(=O)n32)N(C(=O)OCc2ccccc2)C1=NC(=O)c1ccccc1 (stereo partly drawn)	-0.6	.	-1.6	-1.0	-1.6
c1ccc2[nH]c(-c3ccncc3)nc2c1	-0.3	0.5	0.1	2.9	-0.2
O=Cc1cnc(N2CCCCC2)s1	0.0	7.1*	-1.1	1.2	0.8
CCOC(=O)c1sc2nc3c(cc2c1N)COC(C(C)C)C3 (stereo not drawn)	-1.1	4.3*	0.2	3.2	1.6
C/C(=N\NC(=O)c1ccc2c(c1)OCCO2)c1ccccc1	0.1	2.2	-0.5	8.2	0.4
O=C(NCc1ccccc1)C(c1ccc(-c2ccccc2)cc1)n1c(=O)c(-c2cc3ccccc3[nH]2)nc2ccccc21 (stereo not drawn)	1.6*	.	4.8	4.9	2.5
CC1(C)CC2CC(C)(CN2C(=O)c2ccc([N+](=O)[O-])cc2)C1 (stereo not drawn)	-1.5	-2.0	-0.7	-3.2	-1.1
COc1ccc(C(=O)N2C(=S)NC(=O)/C2=C\c2ccc(C)cc2)cc1	-0.7	0.9	2.2	12.0*	1.6
COC(=O)C1CN(C2CCCC2)CCS(=O)(=O)N1Cc1ccc(F)cc1 (stereo not drawn)	-1.6	.	-1.5	3.0	-0.6
COc1ccc(CN2C(NC(=O)OCc3ccccc3)=NC3=CC(C)(C)n4c(=O)n(-c5ccccc5)c(=O)n4C32)c(OC)c1 (stereo not drawn)	-1.1	.	-1.4	3.2	-0.3
Nc1c(C(=O)N2CCCCC2)sc2nc3c(cc12)CCCC3	0.4	0.4	5.5	12.5*	3.0
Cn1cnc(S(=O)(=O)Nc2ccc(OC(F)(F)F)cc2)c1	-1.4	5.5*	0.9	2.5	0.5
C[C@H]1[C@@H](NC(=O)C2CCCCC2)CC[C@@]23CCCN2C(=O)CCC[C@@H]13	-1.7	.	-0.9	-0.5	.
COc1ccc(CC(=O)N2N=C(C)CC2(O)C(F)(F)F)cc1OC (stereo not drawn)	-2.0	0.4	0.2	0.1	-0.5
O=C(Nc1ccc(-c2ccccc2)cc1)c1ccccc1	-1.4	-1.7	-1.3	-1.5	-0.2
CCN1C(=O)C(CC(=O)Nc2ccc(OC)cc2)N(Cc2cccnc2)C1=S (stereo not drawn)	2.7*	-0.5	-1.9	-0.5	-0.5
O=C1NN=COc2ccccc21	-0.4	-0.9	5.7*	1.8	0.9
O=C(CCS(=O)(=O)c1ccc(Cl)cc1)Nc1nc(-c2ccncc2)cs1	-1.3	0.2	-2.3	-1.7	-0.4
O=C(NC(=S)NC1CCCC1)c1ccccc1	0.4	0.6	4.2	12.8*	3.9*
COc1ccc2c(C(=O)c3ccc(C)cc3)n(Cc3ccc(C(N)=O)cc3)[n+]([O-])c2c1	2.1*	1.8	10.6*	9.8	2.0
CCOc1ccc(/C=N/NS(=O)(=O)c2ccc(C)cc2)cc1OC	-0.2	1.4	-2.4	-1.6	-0.4
SMILES	ssDAF12 agonist	DAX1 inh-1	hcDAF12 agonist	hgDAF12 agonist	DAX1 inh-2
N#CCCn1nnc2ccccc21	-0.7	0.4	-1.5	2.3	0.1
CCSc1nnc(NC(=O)c2ccccc2C)s1	-1.3	3.5	1.9	12.9*	4.4*
CN(C)c1ccc2c(c1)C(=NO)c1ccccc1-2	.	4.4*	.	.	.
COc1ccc(S(=O)(=O)Nc2cccnc2)cc1OC	-0.2	0.1	-0.2	-2.6	0.3
C=CCOc1ccc(C=CC(=O)c2c(O)c(OC)c(OC)c(OC)c2OC)cc1	-1.2	-1.6	-1.9	-4.5	-3.2
COC(=O)c1cccc(CSc2nc(-c3ccccc3)c(C#N)c(=O)[nH]2)c1	-1.5	0.9	-1.5	-2.4	0.5
CCSc1ccccc1C(=O)Nc1cccnc1	-0.7	4.7*	-1.1	2.9	0.7
CN(C)c1ccc(-c2nnc(SCC3CCCO3)n2C)cc1 (stereo not drawn)	0.1	4.8*	2.5	8.0	2.1
COc1cc(O)c(C(C)=O)c(CC(=O)O)c1	0.9*	-1.1	-1.1	-2.5	0.3
Cn1c(=O)c2c(nc(Sc3ncnn3CC(=O)NC3CCCCC3)n2C)n(C)c1=O	-0.7	1.4	-0.7	0.8	-0.4
Clc1ccc(SCc2cn3ccccc3n2)cc1	-0.8	1.6	2.0	11.9*	1.2
S=C(Nc1ccccc1)N1CCN(C/C=C/c2ccccc2)CC1	-2.0	-0.8	-0.6	-3.5	3.6*
CCOC(=O)c1ccc2nc(NC(=O)c3cccs3)sc2c1	-0.2	4.8*	4.6	12.4*	2.7
CC(/C=C/c1ccccc1F)=N\NC(=O)c1cccc(F)c1	-0.6	1.8	0.1	12.4*	2.5
CCN(CC)c1ccc2cc(-c3nc4ccccc4n3C)c(=O)oc2c1	1.0*	1.7	1.9	3.2	3.6*
CCN(CCS(=O)(=O)c1ccc(Br)cc1)Cc1nc2ccccc2c(=O)[nH]1	-0.9	-0.3	-2.8	-2.0	-0.1
Cc1ccc(C(=O)Nc2nc(=O)[nH]s2)cc1	-1.0	4.4*!	-0.3	0.6	-0.2
NCCN1CCN(S(=O)(=O)c2ccc3c(c2)CCN3C(=O)C2CCC2)CC1	-1.6	.	-2.1	-2.3	-0.2
CC(=O)Oc1ccc(-c2csc(Nc3ccc(Cl)cn3)n2)cc1	-1.4	-0.1	-2.0	3.0	0.3
COc1ccc(-n2c(SCc3nc4ccccc4[nH]3)nc3ccccc3c2=O)cc1	-1.5	.	0.6	0.8	-0.5
Cc1ccc(NC(=O)COc2ccc3oc4c(c3c2)CCCC4)nc1	-1.2	-0.7	-1.7	1.1	-1.0
O=C(Nc1ccccc1)OCCN1C(=O)CCC12CCC(c1ccccc1)CC2 (stereo not drawn)	-1.4	.	-2.9	2.5	-0.3
CCc1ccc(CCNC(=O)OC2CC3CC2[C@H]2CCCCN2[C@H]3C)cc1 (stereo partly drawn)	-0.9	.	0.4	0.9	0.2
COc1ccc(C2=Cc3ccc(OC(C)=O)cc3OC2)cc1	-0.2	5.5*	0.9	7.3	2.3
CC1=CC(C)(C)N=C(NC#N)N1	1.0*	3.0	-1.0	-0.2	0.0
CN1C(=O)[C@@](O)(c2cccn2C)c2cc(Cl)ccc21	0.9*	.	-1.6	-0.6	-0.4

Screens: PubChem, The Scripps Research Institute Molecular Screening Center
